Results reported in the supplement of paper PMC10681739.

target: T1, ETS1 (UniProt P14921); assay: ETS1 binding intensity (PBM fluorescence), ETS1 alone (arbitrary fluorescence units); higher = stronger binding; details: ETS1 concentration 1 nM; RUNX1 concentration 0 nM
T1 sequence: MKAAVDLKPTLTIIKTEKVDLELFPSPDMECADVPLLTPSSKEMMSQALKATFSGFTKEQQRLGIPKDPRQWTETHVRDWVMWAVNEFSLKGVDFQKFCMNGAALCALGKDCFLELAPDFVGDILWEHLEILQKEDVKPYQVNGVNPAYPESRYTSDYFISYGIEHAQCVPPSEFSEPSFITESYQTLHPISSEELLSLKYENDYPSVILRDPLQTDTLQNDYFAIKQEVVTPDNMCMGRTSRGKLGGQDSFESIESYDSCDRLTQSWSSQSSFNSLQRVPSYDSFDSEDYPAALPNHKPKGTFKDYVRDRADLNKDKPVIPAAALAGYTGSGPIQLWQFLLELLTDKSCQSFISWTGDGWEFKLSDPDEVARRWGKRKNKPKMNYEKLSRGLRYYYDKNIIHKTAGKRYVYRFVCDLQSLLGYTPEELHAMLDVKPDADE

| Sequence | ETS1 binding intensity |
| --- | --- |
| TGCTTCCGGCGGGCGCTTGCTCCCCGCGGTCCGCAC | 657 |
| GGCTTTTCCGGGATCCCTTTCGCCTCATCACCGCAG | 522 |
| GACTGCGCCGGACGCGCCAGCCCTGCGGGATGACGT | 650 |
| TGCCTCTTCCTGTGGCTGGGCTGTATCTGACCACAC | 503 |
| CTTGCTCCCCACTTCCTACCACATTCAATGCCCGGA | 523 |
| GTCTTCACATGTAGGGGAAGTGGGTTAGCGTAGGAG | 951 |
| CTTTTTGATTTCCTCAAGCATCCCACAAATACACAG | 539 |
| CACTTGTCCTTCCTGGCCTGCGGCCGCCACCACTTC | 443 |
| GCGCGGCTCAGGAAGCGACGCGGTTCAGGGAGCGAA | 707 |
| TCAGTGCACTCGGATGTTGGCCGCAGTTGGGGTTAT | 453 |
| GGGCTTCCGGCTGAACCCATGGCTGCGGGCTGTGCT | 445 |
| GCGCCATTTCCGCTGCGCAAGGCACCACAGGCCCTG | 1140 |
| TTCAAAGGAGTCCAAGGAAGTGGTTTAACAGCGATG | 843 |
| GCAGGCGTGCGCTTCCGCTCCAACCCGCGCACTTCG | 1110 |
| TTTCCAGAGGATGTAGCTTCTGCGGGAGAGCTTCAA | 546 |
| TTCTCCACTTCCTTCTTTACCTCACCTACCACATAA | 568 |
| CCATGAGGAGGGAGGAAATAGTGGTACGAGGGCTGC | 1040 |
| AAAACGCGGAAATACGGTGGCTGCGGCCCGCGGGCA | 494 |
| GCTTTTCCGCTCCCAGAGTGCCCCGCCCACAGTTCA | 477 |
| CTGGCCAGCTCCCACGGATGTGGTAGGCAGGCAGCA | 965 |

| Sequence | ETS1 binding intensity |
| --- | --- |
| TGATGCAGGAAGGGGTGGAGTCACCACAGGAGGTAG | 827 |
| CAGCTTCCGGGCTAATTAGCAGTCGCGGTGTGCCGC | 413 |
| CCCCAGGTTGCTTCCGTTCTGGGAACCGCGTCCTCG | 1190 |
| CAAAGCAACCCAAGGGGATGTGGTCACTGGGGTGAG | 413 |
| GGCAGGCAGCAGAGGAAACCACCCCCACCCACTCCC | 1420 |
| ATGCAGAAGCTACAGGAAGAAGCCGCAGGCCAAGCT | 844 |
| TAACCCGGAGCGGAAGGATCCCGCAGCGTGTGCGTA | 681 |
| GAGCAACCAGGAAGAGCTTTGGCTGTGGGCTAAGAT | 511 |
| GCTGTTTCCTGCTGATAAAAACACCCCACAACTTCA | 449 |
| AGGGTGTACTCGGAAGTTTCGAGTGGTTGCTTGGTT | 451 |
| GTGGCTTCCTGCCATTGACAATTGCGGGATGGCTTT | 529 |
| CGAGCTATTTACTTCCTGCGGGTGCACAGGCTGTGA | 654 |
| GTGCCACTGAGAGGAAGGGGGCAACCACAGTGGGAG | 367 |
| TTGCTAGAGGAAGCGCTGCCCCGGCAGCCGCAGCCA | 524 |
| CGACGTCACTTCCGCTGGTTCAAGCACCGCGAGACT | 1900 |
| CTCTTCCAGGAAGCCTTCCCTGACCACTGCTTGCTC | 396 |
| AAGCAGAGCTCAGGATGTGGTGCCGTGCGAGGGCGG | 697 |
| AGCGCTTCCCCTTCCGCTGCCGCAGCCGCCGCCTCC | 498 |
| GTCGTCAGCGTCTTCCTGTCAGCGGTCGGCAGAGCC | 706 |
| TGGGCACGGGAGGAAGAGGCTGGGTGGTAAACAGGA | 467 |

target: T1, ETS1; assay: ETS1 binding intensity (PBM fluorescence) in presence of RUNX1, normalised to ETS1-only experiment (arbitrary fluorescence units); higher = stronger binding; details: ETS1 concentration 1 nM; RUNX1 concentration 25 nM

| Sequence | ETS1 binding intensity |
| --- | --- |
| TGCTTCCGGCGGGCGCTTGCTCCCCGCGGTCCGCAC | 762 |
| GGCTTTTCCGGGATCCCTTTCGCCTCATCACCGCAG | 301 |
| GACTGCGCCGGACGCGCCAGCCCTGCGGGATGACGT | 801 |
| TGCCTCTTCCTGTGGCTGGGCTGTATCTGACCACAC | 462 |
| CTTGCTCCCCACTTCCTACCACATTCAATGCCCGGA | 558 |
| GTCTTCACATGTAGGGGAAGTGGGTTAGCGTAGGAG | 1260 |
| CTTTTTGATTTCCTCAAGCATCCCACAAATACACAG | 659 |
| CACTTGTCCTTCCTGGCCTGCGGCCGCCACCACTTC | 372 |
| GCGCGGCTCAGGAAGCGACGCGGTTCAGGGAGCGAA | 577 |
| TCAGTGCACTCGGATGTTGGCCGCAGTTGGGGTTAT | 422 |
| GGGCTTCCGGCTGAACCCATGGCTGCGGGCTGTGCT | 329 |
| GCGCCATTTCCGCTGCGCAAGGCACCACAGGCCCTG | 943 |
| TTCAAAGGAGTCCAAGGAAGTGGTTTAACAGCGATG | 1400 |
| GCAGGCGTGCGCTTCCGCTCCAACCCGCGCACTTCG | 1100 |
| TTTCCAGAGGATGTAGCTTCTGCGGGAGAGCTTCAA | 584 |
| TTCTCCACTTCCTTCTTTACCTCACCTACCACATAA | 544 |
| CCATGAGGAGGGAGGAAATAGTGGTACGAGGGCTGC | 1040 |
| AAAACGCGGAAATACGGTGGCTGCGGCCCGCGGGCA | 573 |
| GCTTTTCCGCTCCCAGAGTGCCCCGCCCACAGTTCA | 426 |
| CTGGCCAGCTCCCACGGATGTGGTAGGCAGGCAGCA | 1430 |

| Sequence | ETS1 binding intensity |
| --- | --- |
| TGATGCAGGAAGGGGTGGAGTCACCACAGGAGGTAG | 952 |
| CAGCTTCCGGGCTAATTAGCAGTCGCGGTGTGCCGC | 450 |
| CCCCAGGTTGCTTCCGTTCTGGGAACCGCGTCCTCG | 984 |
| CAAAGCAACCCAAGGGGATGTGGTCACTGGGGTGAG | 1800 |
| GGCAGGCAGCAGAGGAAACCACCCCCACCCACTCCC | 1640 |
| ATGCAGAAGCTACAGGAAGAAGCCGCAGGCCAAGCT | 1120 |
| TAACCCGGAGCGGAAGGATCCCGCAGCGTGTGCGTA | 797 |
| GAGCAACCAGGAAGAGCTTTGGCTGTGGGCTAAGAT | 441 |
| GCTGTTTCCTGCTGATAAAAACACCCCACAACTTCA | 510 |
| AGGGTGTACTCGGAAGTTTCGAGTGGTTGCTTGGTT | 513 |
| GTGGCTTCCTGCCATTGACAATTGCGGGATGGCTTT | 542 |
| CGAGCTATTTACTTCCTGCGGGTGCACAGGCTGTGA | 475 |
| GTGCCACTGAGAGGAAGGGGGCAACCACAGTGGGAG | 590 |
| TTGCTAGAGGAAGCGCTGCCCCGGCAGCCGCAGCCA | 596 |
| CGACGTCACTTCCGCTGGTTCAAGCACCGCGAGACT | 1500 |
| CTCTTCCAGGAAGCCTTCCCTGACCACTGCTTGCTC | 505 |
| AAGCAGAGCTCAGGATGTGGTGCCGTGCGAGGGCGG | 847 |
| AGCGCTTCCCCTTCCGCTGCCGCAGCCGCCGCCTCC | 466 |
| GTCGTCAGCGTCTTCCTGTCAGCGGTCGGCAGAGCC | 562 |
| TGGGCACGGGAGGAAGAGGCTGGGTGGTAAACAGGA | 494 |
